Bioassay records deposited in PubChem BioAssay by National Center for Advancing Translational Sciences (NCATS).
ERK AVP block: qHTS Assay for Inhibitors of the ERK Signaling Pathway using a Homogeneous Screening Assay; HEK293-V1b, vasopressin-stimulated pERK AlphaScreen; Potency, µM (titrated, usually from 57.5 µM), for inactives: at the highest dose activity, negative = inhibition, actives largely listed as inhibitors; 72,000 tested, 0.99% active; also: % is scaled to controls: 0 for no effect and ±100 for the full control effect; nearly all actives have a fitted effect of over 55% in size
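HEK293 cells stably expressing V1b receptor, seeded overnight in 1% FBS, were treated with compounds for 30 min at 37C, then stimulated 5 min with 25 nM vasopressin; phospho-ERK read by AlphaScreen SureFire after lysis.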
Caspase-7 inhib: qHTS Assay for Allosteric/Competitive Inhibitors of Caspase-7. P55210. recombinant caspase-7, Ac-DEVD-AFC fluorescence rate. Potency, µM (doses to about 57.5 µM), for the others: at the top dose activity change, negative = inhibition, actives largely listed as inhibitors. 75,000 tested, 0.02% active. AID 889, 2007; active = well fitted inhibition curve with a large enough effect in the main read-out, with a control signal flat, not every such curve was filed as active; inconclusive = small, poorly fitted or top-dose-only effect, or a change in a side signal; also: % of control where 0% means no effect
Target sequence (P55210 24-198 limits assumed): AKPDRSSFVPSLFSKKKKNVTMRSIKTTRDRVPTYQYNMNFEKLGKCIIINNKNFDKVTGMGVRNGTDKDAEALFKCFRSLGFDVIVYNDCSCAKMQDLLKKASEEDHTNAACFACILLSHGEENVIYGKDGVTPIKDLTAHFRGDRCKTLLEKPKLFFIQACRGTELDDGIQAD
Target sequence (P55210 207-303 limits assumed): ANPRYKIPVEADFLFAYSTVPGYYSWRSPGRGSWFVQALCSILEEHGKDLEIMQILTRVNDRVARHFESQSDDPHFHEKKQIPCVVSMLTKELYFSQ
Casp1 inh: qHTS Assay for Allosteric/Competitive Inhibitors of Caspase-1. P29466. Caspase-1 enzyme, Ac-WEHD-AFC fluorogenic rate. Potency, µM (doses to about 57.5 µM), without a hit: top-dose activity change, negative = inhibition, actives largely listed as inhibitors. 75,000 tested, 0.03% active. AID 900, 2007;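 also: plate controls were vehicle for no effect and no substrate for full effect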
Target sequence (P29466 120-297 limits assumed): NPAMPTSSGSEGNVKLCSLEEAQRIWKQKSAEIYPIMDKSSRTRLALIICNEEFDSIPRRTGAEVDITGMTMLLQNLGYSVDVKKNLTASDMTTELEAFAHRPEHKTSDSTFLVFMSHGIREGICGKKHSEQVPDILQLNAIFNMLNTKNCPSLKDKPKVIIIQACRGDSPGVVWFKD
Target sequence (P29466 317-404 limits assumed): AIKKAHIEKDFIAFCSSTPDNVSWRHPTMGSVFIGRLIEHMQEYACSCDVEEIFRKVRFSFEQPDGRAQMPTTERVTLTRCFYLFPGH
HEK293 cAMP ctrl: qHTS Assay for Agonists of the Thyroid Stimulating Hormone Receptor: Activators of Intracellular cAMP Concentrations in Parental HEK 293; parental HEK293 CNG cAMP sensor, membrane potential fluorescence; Potency, µM (series often up to 57.1 µM), for the others: at the highest dose activation, most hits filed as activators; 73,000 tested, 2.5% active; also: % of control where 0% means no effect; nearly all actives have a fitted effect of over 55% in size
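Counterscreen for endogenous-receptor signalling: CNG-channel HEK 293 cells report cAMP rise by membrane depolarization. After 60 min dye equilibration with 100 uM RO 20-1724, compounds incubated 30 min before bottom-read fluorescence at 590 nm.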
GBA activity: Glucocerebrosidase; Lysosomal acid glucosylceramidase (Homo sapiens), P04062; purified enzyme, resorufin glucoside fluorescence (screen aimed at inhibitors), 20 min; Potency, µM; 48,000 tested, 1.1% active; AID 360, 2006; in the data active = potency below about 15 µM; inconclusive = mostly about 16 µM to 33 µM;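 also: the screen sought inhibitors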
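Compounds titrated against 0.2 nM normal enzyme, 30 uM resorufin beta-D-glucopyranoside substrate, citrate/phosphate buffer with taurocholate and tween-20, pH 5.9. Reaction ran 20 min at room temperature; fluorescence (Ex 548/Em 600) gave AC50.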
TSHR ag: qHTS Assay for Agonists of the Thyroid Stimulating Hormone Receptor; Thyrotropin receptor (Homo sapiens), P16473; HEK293-CNG-TSHR cells (CNG channel as cAMP sensor), membrane potential dye, cAMP; Potency, µM (series often up to 57.1 µM), for inactives: at the highest dose activation, actives largely listed as activators; 73,000 tested, 0.48% active; AID 926, 2007; active = well fitted activation curve with a large enough effect in the main read-out, with a control signal flat, not every such curve was filed as active; inconclusive = small, poorly fitted or top-dose-only effect, or a change in a side signal; inactive = no such curve, though single readings can be large or run the other way; % of control where 0% means no effect;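 also: the control signal comes from parental cells without the receptor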
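cAMP rise detected as CNG-channel membrane depolarization by fluorescent dye (emission 590 nm), 30 min after compound, following 60 min dye loading containing 100 uM RO 20-1724 at room temperature. Cells: TSHR/CNG HEK 293, with parental CNG HEK 293 as control.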
Numbers without * were called inactive; i = inactive; u = inconclusive; x = no result given; ! = a repeat was not active; [ ] = remark or other dose. This is a sample that favours compounds with a hit; in the whole collection about 4.5% have one here. Unless noted, calls follow the shape of the dose curve; as a rule, active = well fitted curve in the direction sought with a large enough effect; inconclusive = small, poorly fitted or top-dose-only effect, or another doubt; inactive = no such curve, though single readings can be large; an effect the other way counts as inactive or inconclusive. Potency is read from the fitted curve at half-maximal effect.

SMILES	ERK AVP block	Caspase-7 inhib	Casp1 inh	HEK293 cAMP ctrl	GBA activity	TSHR ag
C[n+]1cc2c3c(ccc2c2ccc4cc5c(cc4c21)OCO5)OCO3	25µM*!	-5%	-6%	-32%[25.6 µM]	x	u
N[C@@H](C(=O)O)c1ccc(C(=O)O)cc1	-6%	1%	2%	4%	x	2%
CCC(COC(=O)Nc1cccc(C)c1)NC(=O)OCC(C)C (stereo not given)	1%	1%	0%	u	>77	u
Cc1nnc(SCC(=O)Nc2nccs2)s1	-4%	1%	-1%	2%	>77	-1%
O=C(Nc1cccc(F)c1)c1cccc(S(=O)(=O)N2CCOCC2)c1	-14%	-19%	u	-3%	>77	6%
CCCCOC(=O)CSc1nc(N)c(C#N)c(-c2ccc(OCC)cc2)c1C#N	6%	-2%	3%	-3%	>77	x
Cc1nn(C)cc1CNC(=O)c1cnn2c(C(F)F)cc(C3CC3)nc12	7.9µM*	-2%	-2%	4%	u	20%
CCOC(=O)C1=C(c2ccccc2)NC(SCC(=O)NC2CCCCC2)=C(C#N)C1c1ccco1 (stereo not given)	-18%	-3%	-4%	-2%	7.7*	x
O=C(Nc1ccc(OC(=O)c2ccncc2)cc1)c1ccncc1	-8%	-2%	3%	11%	1.9*	4%
COc1ccc(CCNc2oc(COc3ccccc3F)nc2C#N)cc1	7%	-27%	x	20µM*	u	u
Cc1cc(-n2c(C)cc(C(=O)CSc3nnc4sc5ccccc5n34)c2C)no1	-2%	-4%	-4%	2%	>77	5%
c1ccc2c(c1)CCC[C@H]2C1=NCCN1	6%	1%	0%	-3%	x	1%
Cc1cc2c(c(=O)o1)[C@H](O)[C@H]1O[C@@H]1C2=O	0%[11.5 µM]	1%[11.5 µM]	1%[11.5 µM]	-5%[11.4 µM]	x	0%[11.4 µM]
Cc1cc(N2CCN(C(c3ccccc3)c3ccccc3)CC2)n2ncnc2n1	u	0%	-2%	u	>77	u
CC(C)CNC(=O)CN(C1CCCCC1)S(=O)(=O)c1ccccc1	-14%	0%	1%	29%	x	32µM*
CCCC/C=C/C(NC(=O)C(C)(C)C)c1ccccc1 (stereo not given)	7%	-1%	-1%	25µM*	x	u
Cc1nc2ccccc2c(=O)n1/N=C/c1c(O)ccc2oc3c(c12)CCCC3	-22%	-3%	-1%	16µM*	>77	u
Cc1cc2c(c(=O)n1CCN(C)C)C(c1ccc(Cl)cc1)C(C#N)=C(N)O2 (stereo not given)	u	-1%	0%	7%	>77	0%
Cc1cc(C)nc(SCc2nnc(SCc3ccccc3Cl)o2)n1	19%	-5%	-2%	20µM*	>77	u
Nn1c(SCC(=O)NC2CCCc3ccccc32)nnc1-c1cccs1 (stereo not given)	25%	-1%	1%	0.2µM*	>77	u
O=C(Nc1nnc(C2CCCCC2)s1)c1cccs1	-14%	1%	-2%	-8%	>77	-13%
CCOc1ccc(-c2nnc3sc(COc4ccc(C)cc4)nn23)cc1	-1%	-2%	-3%	20µM*	>77	u
Clc1ccc(OCc2nn3c(-c4ccncc4)nnc3s2)cc1	22%	-1%	1%	32µM*	>77	u
CCN(CC)S(=O)(=O)c1ccc(-c2nnc(SCC(=O)N3CCOCC3)o2)cc1	3%	0%	2%	-17%	>77	7%
Clc1ccc(-c2nnc(-c3ccccc3)o2)c(Cl)c1	33%	-5%	0%	32µM*	>77	u
SMILES	ERK AVP block	Caspase-7 inhib	Casp1 inh	HEK293 cAMP ctrl	GBA activity	TSHR ag
Cc1nc(N2CCN(Cc3nc4ccccc4[nH]3)CC2)c2oc3ccccc3c2n1	u	-2%	-4%	13%	>77	11%
CN1C[C@H](C(=O)N[C@]2(C)O[C@@]3(O)[C@H]4CCCN4C(=O)[C@@H](Cc4ccccc4)N3C2=O)C[C@H]2c3cccc4[nH]cc(c34)C[C@@H]21	x	x	x	-5%	x	-10%
Cn1cc(C(=O)NC2CCCCCC2)c(=O)c2cc(S(=O)(=O)N3CCCC3)ccc21	-17%	-2%	1%	u	>77	u
COc1ccccc1N(C(=O)CNS(=O)(=O)c1ccccc1)C(C(=O)NCc1ccco1)C(C)C (stereo not given)	15%	6%	0%	u	>77	u
Cc1ccc2nc(-c3cccc(S(=O)(=O)N(C)C)c3)cn2c1	-17%	1%	-3%	25µM*	>77	u
Cc1ccc(Cl)cc1NC(=O)Cn1cccc1	-18%	0%	1%	22%	>77	4%[11.4 µM]
CCOc1ccc2[nH]c(=O)c(CN(Cc3ccco3)Cc3nnnn3Cc3ccccc3)cc2c1	-20%	-11%	-9%	32µM*	x	u
Cc1cccc(C)c1-n1nnnc1SCSc1nnnn1-c1c(C)cccc1C	-1%	-1%	1%	16µM*	>77	u
Cc1occc1-c1nnc(SCC(=O)Nc2ccccc2-c2ccccc2)n1C	-27%	-3%	1%	17%	>77	7%
CC(=O)OC[C@@H]1O[C@H](C/C=N\O[C@@H]2O[C@H](COC(C)=O)[C@@H](OC(C)=O)[C@H](OC(C)=O)[C@H]2OC(C)=O)C=C[C@@H]1OC(C)=O	-1%[11.5 µM]	0%[11.5 µM]	0%[11.5 µM]	0%[11.4 µM]	x	-1%[11.4 µM]
CC1(C)CC(=O)C2=C(C1)NC(SCC(=O)Nc1ccccc1)=C(C#N)C2c1ccco1 (stereo not given)	-10%	-2%	-3%	16µM*	i	u
COC(=O)c1sccc1NC(=O)c1c(C)noc1C	-22%	-6%	-6%	-1%	12*	-13%
CC(=O)C(Sc1ccc2nnc(-c3ccc(C)cc3)n2n1)C(C)=O	x	2%	-4%	7%	x	6%
O=C(NC1CCCCC1)C(c1cccs1)N(Cc1cccs1)C(=O)c1ccco1 (stereo not given)	2%	-2%	-2%	0.4µM*	>77	u
COCCn1c(=O)c(C)nc2cnc(OCc3ccccc3)nc21	u	-2%	0%	3.2µM*	x	u
COc1ccc(C2C(=O)N(C3CCCCC3)CC(=O)N2Cc2ccc3c(c2)OCO3)cc1 (stereo not given)	-27%	-2%	0%	18%	>77	26%
c1ccc(C2=Nn3c(nnc3-c3cc(-c4ccccc4)n[nH]3)SC2)cc1	25µM*	-4%	-3%	25µM*	8.5*	u
O=c1cc(N=Nc2ccc(O)cc2)[nH]c(=O)[nH]1	-16%[11.5 µM]	-1%[11.5 µM]	-1%[11.5 µM]	23%[11.4 µM]	x	-7%[11.4 µM]
